The values that follow come from PubChem BioAssay AID504333 (National Center for Advancing Translational Sciences (NCATS), 2011).

About 16,000 (4.4%) of roughly 360,000 compounds were called active. Entries that show only a call come without a potency. Another 9% or so got no clear call; they are omitted. The sample holds actives, similar compounds and a random draw of the others, so the mix is not that of the screen. Calls come from the whole dose curve; as a rule, active = well fitted inhibition curve with a large enough effect; inconclusive = small, poorly fitted or top-dose-only effect; inactive = no such curve, though single readings can be large or run the other way.
Potency is the fitted concentration of half-maximal effect.

Sequence of Bromodomain adjacent to zinc finger domain protein 2B (Homo sapiens) (Q9UIF8 whole entry, looked up, the tested form may be a part): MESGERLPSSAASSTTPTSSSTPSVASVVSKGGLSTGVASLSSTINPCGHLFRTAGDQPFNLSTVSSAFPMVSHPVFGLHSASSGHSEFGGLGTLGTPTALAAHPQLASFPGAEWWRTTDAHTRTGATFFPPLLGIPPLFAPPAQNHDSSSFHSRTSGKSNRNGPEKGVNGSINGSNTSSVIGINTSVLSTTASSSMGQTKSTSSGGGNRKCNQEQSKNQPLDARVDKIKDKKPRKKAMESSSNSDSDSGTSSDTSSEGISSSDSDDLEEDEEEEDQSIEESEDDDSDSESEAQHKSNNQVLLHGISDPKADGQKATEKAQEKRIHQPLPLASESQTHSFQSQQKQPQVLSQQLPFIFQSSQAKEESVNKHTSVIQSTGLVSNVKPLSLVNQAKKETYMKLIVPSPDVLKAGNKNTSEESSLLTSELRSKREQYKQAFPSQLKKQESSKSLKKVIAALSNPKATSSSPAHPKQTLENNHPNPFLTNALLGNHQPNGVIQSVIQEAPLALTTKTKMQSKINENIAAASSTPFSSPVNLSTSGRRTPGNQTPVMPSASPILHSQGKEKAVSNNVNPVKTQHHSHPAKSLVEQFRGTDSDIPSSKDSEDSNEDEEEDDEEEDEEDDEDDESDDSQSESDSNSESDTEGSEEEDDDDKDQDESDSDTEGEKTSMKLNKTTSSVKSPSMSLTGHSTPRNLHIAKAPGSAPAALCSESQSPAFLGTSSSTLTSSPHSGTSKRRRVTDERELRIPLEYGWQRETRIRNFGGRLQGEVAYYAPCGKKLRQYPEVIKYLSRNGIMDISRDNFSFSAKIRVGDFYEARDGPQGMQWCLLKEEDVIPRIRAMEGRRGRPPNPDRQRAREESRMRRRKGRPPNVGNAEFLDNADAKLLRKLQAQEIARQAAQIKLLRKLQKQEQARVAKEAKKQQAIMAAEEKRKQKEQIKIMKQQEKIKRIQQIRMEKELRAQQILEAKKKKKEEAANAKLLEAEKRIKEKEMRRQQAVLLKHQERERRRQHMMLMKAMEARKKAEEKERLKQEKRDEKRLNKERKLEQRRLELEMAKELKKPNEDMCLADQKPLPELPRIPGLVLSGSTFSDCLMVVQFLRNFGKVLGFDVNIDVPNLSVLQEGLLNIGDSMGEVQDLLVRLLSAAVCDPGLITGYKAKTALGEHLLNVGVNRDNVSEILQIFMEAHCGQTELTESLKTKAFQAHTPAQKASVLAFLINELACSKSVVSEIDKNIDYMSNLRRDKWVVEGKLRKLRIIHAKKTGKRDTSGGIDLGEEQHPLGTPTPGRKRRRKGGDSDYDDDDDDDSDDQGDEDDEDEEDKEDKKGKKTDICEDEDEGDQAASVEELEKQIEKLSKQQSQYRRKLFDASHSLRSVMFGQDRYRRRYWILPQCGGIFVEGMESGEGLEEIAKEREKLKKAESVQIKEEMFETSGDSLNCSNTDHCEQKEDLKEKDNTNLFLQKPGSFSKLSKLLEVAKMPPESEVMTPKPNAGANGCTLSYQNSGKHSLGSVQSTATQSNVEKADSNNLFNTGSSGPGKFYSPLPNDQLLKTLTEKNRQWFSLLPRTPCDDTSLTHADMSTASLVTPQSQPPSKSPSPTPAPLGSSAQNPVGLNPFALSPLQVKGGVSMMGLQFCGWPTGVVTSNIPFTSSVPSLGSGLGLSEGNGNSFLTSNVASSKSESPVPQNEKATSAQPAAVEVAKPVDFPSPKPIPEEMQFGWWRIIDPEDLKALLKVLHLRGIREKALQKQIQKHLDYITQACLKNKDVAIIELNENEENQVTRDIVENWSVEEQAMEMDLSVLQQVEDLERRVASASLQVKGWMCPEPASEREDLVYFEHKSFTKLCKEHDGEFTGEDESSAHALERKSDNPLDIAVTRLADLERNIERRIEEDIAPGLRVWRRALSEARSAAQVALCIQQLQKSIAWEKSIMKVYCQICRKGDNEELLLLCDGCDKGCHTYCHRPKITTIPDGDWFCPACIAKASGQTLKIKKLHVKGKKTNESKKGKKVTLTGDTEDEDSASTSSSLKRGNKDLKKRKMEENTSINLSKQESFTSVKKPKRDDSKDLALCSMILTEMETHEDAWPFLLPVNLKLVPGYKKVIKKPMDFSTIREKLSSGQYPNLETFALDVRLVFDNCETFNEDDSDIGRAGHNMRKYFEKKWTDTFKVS

This assay addresses Bromodomain adjacent to zinc finger domain protein 2B (Homo sapiens) (UniProt Q9UIF8). The experiment in a line: qHTS Assay for Inhibitors of BAZ2B. Note: nearly all actives have a fitted effect of over 60% in size. To be noted: AlphaScreen BAZ2B-H3K14Ac peptide displacement; series mostly up to 114 µM. An outline of the steps:
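In this displacement format the biotinylated H3(5-23) peptide acetylated at Lys14 serves as ligand at 50 nM, with BAZ2B at 50 nM in PBS pH 7.4 containing 0.01% Tween-20. Donor and acceptor beads are 10 ug/mL final.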
(In qHTS, concentration-response curves come from the screen itself.)
With `COc1ccc(-c2nc3c(c(SCC(=O)Nc4ccc(C(=O)O)cc4)n2)Cc2ccccc2O3)cc1`, the Potency was 8.91 µM (active).
Turning to `CCc1ccc(NC(=O)CSc2nc3c([nH]c4ccccc43)c(=O)n2-c2cccc(OC)c2)cc1`, the Potency result is “inactive”.
Under `Cc1ccc(NC(=O)CNCc2ccccn2)cc1S(=O)(=O)N(C)C` stands 25.1 µM (active); under `COc1ccccc1/C=C/C=N/NC(=O)CN1CCN(Cc2ccccc2)CC1`, “inactive”.
For `COc1cccc(-c2cc(C(=O)Nc3ccc(C)cc3)[nH]n2)c1`, the Potency entry was “inactive”.
For `COC(=O)c1c(NC(=O)c2c(Cl)cnn2C)sc(C)c1C` the value was “inactive”; for `N#Cc1ccc(CSc2nnc3ccccn23)cc1`, “inactive”.
With `O=C(NCCCN1CCOCC1)c1cc2c(s1)CCC2`, the Potency entry was “inactive”.
Under `COc1ccc(Cl)cc1NC(=O)CCn1c(=O)c2cccn2c2ccccc21` stands “inactive”; under `CCc1cccc(-n2nnc(-c3nsc(NC(=O)c4ccc(C)cc4)n3)c2C)c1`, “inactive”; under `c1ccc(CSc2nnc(-c3ccco3)c(-c3ccco3)n2)cc1`, 20 µM (active).
`Cc1cc(C)cc(NC(=O)CN2C(=O)c3ccccc3C2=O)c1`: the Potency entry is “inactive”.
On to `CCc1cnc2c(c1SCC(=O)N1CCC(C)CC1)c(=O)n(C)c(=O)n2C`, for which the Potency entry was “inactive”.
In the case of `CC1=C(C(=O)OCc2ccc(C)cc2)C(c2ccccc2Cl)CC(=O)N1` (configuration not stated), the Potency entry is “inactive”.
In the case of `CCc1nnc(NS(=O)(=O)c2ccc(NS(=O)(=O)c3ccccc3)cc2)s1`, the Potency result is “inactive”.
For `CCc1ccccc1NC(=O)Cn1c(=O)n(CC2CCC(C(=O)NCCc3ccccc3)CC2)c(=O)c2ccccc21` (configuration not stated) the value was “inactive”; for `COc1ccc(Cl)cc1NC(=O)CN(C)C(=O)c1cc2ccccc2cc1OC`, “inactive”.
For `Cc1cccc(NC(=S)NCc2ccc3[nH]c4c(c3c2)CCCC4)c1` the value was 39.8 µM (active); for `CCCCCn1c(CCCNC(=O)c2ccccc2OC)nc2ccccc21`, “inactive”.
For `CCN1C(=O)c2ccccc2Sc2ccc(NC(=O)Cc3ccc(OC)cc3)cc21` the value was “inactive”; for `Cc1ccc(Cl)cc1N1CCN(C(=O)C2CCC(CNS(=O)(=O)c3cccs3)CC2)CC1` (configuration not stated), “inactive”; for `Cn1c(Nc2ccccc2)cc(=O)n(C)c1=O`, “inactive”.
As for `COc1ccc(NC(=O)CSC2=Nc3ccccc3C3=NC(CC(=O)NCc4ccccc4OC)C(=O)N23)cc1Cl` (configuration not stated), the Potency result is “inactive”.
With `CCCN(CCC)C(=O)C(Cc1ccccc1)NS(=O)(=O)c1ccc2c(c1)c(=O)n(C)c(=O)n2C` (configuration not stated), the Potency result was “inactive”.
Consider `CCOC(=O)c1cc2c(=O)n3ccccc3nc2n(Cc2ccco2)c1=NC(=O)c1ccc(F)cc1`, for which the Potency entry is “inactive”.
Under `C=CC[n+]1c(-c2ccc(C)cc2)csc1NNC(=O)Nc1ccccc1` stands 31.6 µM (active); under `CCn1cc(C(=O)OCC(=O)Nc2cc(C)cc(C)c2)c(=O)c2ccc(C)nc21`, “inactive”.
Take `C/C(=N\NC(N)=S)c1ccncc1`: the Potency was 50.1 µM (active).
For `CCN(CC)c1nn2c(=O)c(C(=O)NCCc3ccccc3)cnc2s1`, the Potency entry was “inactive”.
Under `COc1ccccc1CNC(=O)C(=O)NCC(c1ccco1)S(=O)(=O)c1ccc(F)cc1` (configuration not stated) stands “inactive”; under `COc1cc(OC)cc(C(=O)Nc2ccc3nc(Nc4cccc(C(F)(F)F)c4)cc(C)c3c2)c1`, “inactive”; under `CCc1ccc(NC(=O)CN2C(=O)C(c3ccccc3)=NC23CCCCCC3)cc1`, “inactive”.
Turning to `CCOc1ccc(CNC(=O)c2ccc3c(c2)nnn3C2CCCC2)cc1`, the Potency entry is “inactive”.
Under `CCc1nnc(NS(=O)(=O)c2ccc(NC(=S)NC(=O)/C=C/c3cccs3)cc2)s1` stands 50.1 µM (active).
With `Cc1ccccc1CN1CCC(CNC(=O)c2c(C)oc3ncnc(N4CCCCC4)c23)CC1`, the Potency entry was “inactive”.
In the case of `CC(=O)c1cc(-c2ccccc2)n(CCC(=O)NC2CCCCCC2)c1C`, the Potency is 50.1 µM (active).
Under `COc1ccc(CC(=O)N2CC(=O)Nc3ccc(Br)cc3C2c2ccc(F)cc2)cc1OC` (configuration not stated) stands “inactive”; under `S=C(c1ccccc1)N1CCCC1`, “inactive”.
On to `CN1C2CCC1/C(=C\c1ccccc1Cl)C(=O)/C2=C\c1ccccc1Cl`, for which the Potency is 39.8 µM (active).
`O=C(CN1C(=O)C2C3C=CC(C3)C2C1=O)NCCc1ccccc1Cl` (configuration not stated): the Potency entry is “inactive”.
Under `COC(=O)C(NC(C)=O)(Nc1nc2c(s1)CCCC2)C(F)(F)F` (configuration not stated) stands 56.2 µM (active); under `CCOc1ccc(S(=O)(=O)c2cn(Cc3ccccc3)c3ccc(OCC)cc3c2=O)cc1`, “inactive”.
Regarding `CCCCOc1ccc(Cn2c(=O)oc3ccc(C)cc32)cc1OC`, the Potency entry is “inactive”.
Take `O=C1Cc2cc(S(=O)(=O)Nc3ccc(OC(F)(F)F)cc3)cc3c2N1CCC3`: the Potency result was “inactive”.
For `Cc1ccc(CNS(=O)(=O)c2ccc(C(=O)N(C)C)s2)cc1` the value was “inactive”.
For `CC(C)(C)OC(=O)NNc1c2ccccc2nc2ccccc12` the value was “inactive”; for `O=C(c1cccs1)N(C(=O)c1cccs1)c1ccccn1`, “inactive”.
Turning to `COc1cc(C(=O)NCC(c2ccc(Cl)cc2)N2CCOCC2)cc(OC)c1OC` (configuration not stated), the Potency entry is “inactive”.
Take `CNc1ccc(-c2nc(-c3ccccc3C)no2)cc1[N+](=O)[O-]`: the Potency entry was “inactive”.
Turning to `O=C(NCCc1csc(-c2ccc(C(F)(F)F)cc2)n1)C(=O)Nc1ccc(F)c(Cl)c1`, the Potency result is “inactive”.
Under `Cc1cc2nc(-c3ccc(NC(=O)c4cc5ccccc5o4)cc3)oc2cc1C` stands “inactive”; under `CCOC(=O)C1C(c2ccc(Cl)cc2)NC(=S)NC1(O)C(F)(F)F` (configuration not stated), “inactive”.
For `COc1ccc(NC(=S)NCCN2CCC(C)CC2)cc1` the value was “inactive”; for `CCCOc1ccc(-c2cccc(NS(=O)(=O)c3ccccc3)c2)nn1`, “inactive”; for `CCOC(=O)c1c(NC(=O)CSc2nccc(=O)[nH]2)sc(C)c1C`, “inactive”.
As to `NC(=O)C1CCN(C(=O)c2cccc(NC(=O)c3nsc4ccccc34)c2)CC1`, the Potency entry was “inactive”.
On to `O=C(NC(=S)Nc1cc(C(F)(F)F)ccc1N1CCOCC1)c1ccc(-c2cccc(Cl)c2)o1`, for which the Potency entry was “inactive”.
For `COc1cc(NC(=O)CCn2nc(C)cc2C)cc(OC)c1OC` the value was “inactive”; for `COc1ccc(NC(=O)Nc2cccc(-c3noc(C)n3)c2)cc1`, “inactive”; for `COc1ccc(NC(=O)CN(C)C(=O)c2cc(-c3ccc(C)o3)nc3ccccc23)cc1`, “inactive”.
Under `Cc1ccc(-c2nc(SCc3ccc(Br)cc3)n3[nH]c(=O)cc3n2)cc1` stands 79.4 µM (active); under `COc1ccc(NC(=O)CSc2nnc(-c3cccs3)n2Cc2ccco2)cc1OC`, “inactive”; under `COc1ccc(Cn2c(=S)[nH]c3cc(C(=O)NCCCN4CCOCC4)ccc3c2=O)cc1`, “inactive”.
For `COc1ccc(NS(=O)(=O)c2cc3c4c(c2)CC(=O)N4CCC3)cc1Cl` the value was “inactive”; for `COc1ccc(-c2nn(CC(=O)Nc3ccccc3F)c3c2cnc2ccc(F)cc23)cc1`, “inactive”; for `COc1ccc(-n2cc(-c3ccccc3)c3c(=S)nc[nH]c32)cc1`, 79.4 µM (active).
As to `CCc1nnc(NC(=O)c2ccc(S(=O)(=O)NC3CCCCC3)cc2)s1`, the Potency result was “inactive”.
In the case of `CCOc1ccc(-c2cc3nc(C4CCN(C(=O)OC(C)(C)C)CC4)c(C(=O)Nc4cccc(CC)c4)cn3n2)cc1`, the Potency entry was “inactive”.
On to `Cc1cc(NC(=O)CSc2ncc(C(=O)Nc3ccc(Cl)cc3)c(=O)n2C)no1`, for which the Potency result was “inactive”.
For `CN(C)CCOCCOc1ccc(Cl)c2ccccc12` the value was 50.1 µM (active).
For `CCCCCCn1nnc2sc(-c3ccccc3)cc2c1=O` the value was “inactive”; for `COc1ccc(-c2cc(C(=O)N(C)Cc3ccccc3)c3ccccc3n2)cc1`, “inactive”; for `O=C(C1CCN(S(=O)(=O)c2cnc[nH]2)CC1)N1CCN(Cc2ccc3c(c2)OCO3)CC1`, “inactive”.
In the case of `COc1ccc(CNC(=O)C(C)n2nc(C)c3c(C)n(-c4ccccc4)nc3c2=O)c(OC)c1` (configuration not stated), the Potency entry is “inactive”.
For `Cc1ccc(C(=O)N/N=C\c2cc(Br)c(Br)o2)cn1` the value was 50.1 µM (active).
Consider `O=C(NNC(=O)c1cc2c(s1)CCCC2)c1ccccc1`, for which the Potency entry was “inactive”.
Under `Cc1ccc(-c2nnc(Nc3cccc(Br)c3)c3ccccc23)cc1S(=O)(=O)NCC1CCCO1` (configuration not stated) stands “inactive”; under `CC(C)(C)OC(=O)NCCCCCNC(=O)c1[nH]cnc1C(=O)Nc1nccs1`, 31.6 µM (active); under `CSc1ccc(CCNC(=O)c2ccc3c(c2)nc2n3CCOC2)cc1`, “inactive”.
On to `CCOC(=O)C1CCCCN1Cc1ccc(OC)c(OC)c1OC` (configuration not stated), for which the Potency is 31.6 µM (active).
For the compound `Nc1ccc(C(=O)Nc2ccccc2N)cc1`, the Potency result is “inactive”.
Regarding `CN(C)CCCN(C(=O)c1ccc(S(=O)(=O)N2CCCc3ccccc32)cc1)c1nc2ccc(F)cc2s1`, the Potency is 28.2 µM (active).
Take `COc1ccccc1CNC(=O)c1ccc(CS(=O)c2ccccc2Cl)o1` (configuration not stated): the Potency entry is “inactive”.
As for `COc1ccc2c(c1)c(N1CCCC1=O)c(C(=O)Nc1ccccc1C(F)(F)F)n2C`, the Potency entry is “inactive”.
As for `CC(=O)Nc1cccc(Oc2cc(C#N)c(C#N)cc2N2CCOCC2)c1`, the Potency entry was “inactive”.
For the compound `COc1ccc(/C(O)=C2/C(=O)C(=O)N(CCCN(C)C)C2c2ccccc2)cc1OC` (configuration not stated), the Potency entry is “inactive”.
On to `COc1ccc(C(=O)N2CCC(c3nc4ccccc4o3)CC2)cc1`, for which the Potency entry is “inactive”.
As for `CC(C)(C)OC(=O)N1CCC(c2c(C(=O)NCc3ccccn3)cnn2-c2ccc(F)cc2)CC1`, the Potency result is “inactive”.
Under `O=[N+]([O-])c1cc(C(F)(F)F)ccc1NCCc1ccncc1` stands “inactive”; under `CCn1c2ccccc2c2cc(NC(=O)CNC)ccc21`, 56.2 µM (active).
For the compound `O=C1CC(c2ccc(F)cc2F)c2cc3c(cc2N1)OCO3` (configuration not stated), the Potency result is “inactive”.
As for `Cc1ccc(C(=O)OCc2nc(N)nc(Nc3ccccc3C)n2)cc1`, the Potency result was “inactive”.
For `COc1ccc(NC(=O)N2CCC(Cc3ccccc3)CC2)cc1` the value was “inactive”; for `C=CCNC(=O)c1csc(-c2ccccc2)n1`, “inactive”.
For `O=[N+]([O-])c1ccccc1Nc1ccc(O)cc1` the value was 39.8 µM (active); for `CCCCS(=O)(=O)c1oc(-c2cccs2)nc1S(=O)(=O)c1ccccc1`, “inactive”; for `CCOc1cc(C(=O)Nc2nnc3n2CCS3)cc(OCC)c1OCC`, “inactive”.
As for `COc1ccc(CCNS(=O)(=O)c2cc(-c3cc(C)no3)ccc2C)cc1OC`, the Potency result is “inactive”.
In the case of `O=C(NC1CCN(Cc2ccccc2)CC1)c1ccc(Cn2c(=O)c3ccccc3n(Cc3cccc(F)c3)c2=O)cc1`, the Potency entry was “inactive”.
For `O=C1CCCC(O)=C1N=Nc1ccc2ncsc2c1` the value was 50.1 µM (active); for `O=C(N/N=C/c1cccnc1)c1cc2ccccc2cc1O`, “inactive”.
With `Cc1c(C)n(Cc2ccc(Cl)cc2)c2ccc(C(=O)NCCc3ccc(S(N)(=O)=O)cc3)cc12`, the Potency result is “inactive”.
